Experimental data from PubChem BioAssay (NCI).
This is part of a sample that, as a whole, favours compounds with a hit. Of some 83,000 tested, about 20% had one in any assay.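 The endpoint reported here, percent growth, reads 100 for growth as untreated, 0 for no net growth and -100 for all cells dead.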 Activity calls are given as the source filed them. How the source made its calls: active means growth percent below 10; inactive means the rest.

Tests used:
Assay in all cases: NCI-60 one-dose screen, 48 h (100 = growth as untreated, 0 = no growth, -100 = all killed)
Conditions in all cases: 10 µM unless noted
[1] = system: T-47D breast
[2] = system: BT-549 breast
[3] = system: MDA-MB-435 melanoma
[4] = system: SW-620 colon
[5] = system: MCF7 breast
[6] = system: HCT-116 colon
[7] = system: HCC-2998 colon
[8] = system: KM12 colon

Measured: growth

O=C(Nc1ccc(Cl)cc1F)c1cc(Cl)ccc1O
active: [1] 0.896% | [2] -25.3% | [3] -11.4% | [4] 5.92% | [5] 2.27% | [6] -25.5% | [7] 8.54% | [8] -23.6%

CCOC(=O)NCCc1ccccc1
inactive: [1] 106% | [2] 108% | [3] 108% | [4] 99.2% | [5] 99.1% | [6] 108% | [7] 90.3% | [8] 108%

O=C(/C=C/c1cccc2ccccc12)c1ccc(NC(=O)c2ccccc2CN2C(=O)c3ccccc3C2=O)cc1
inactive: [1] 71% | [2] 68.8% | [4] 33.2% | [5] 56.7% | [6] 39.3% | [7] 109% | [8] 40.6%
active: [3] 6.48%

CCCCn1c(=O)c(-c2cc(-c3ccc(Cl)cc3)nc(-c3ccc(Cl)cc3)c2)cc2cc(Cl)ccc21
inactive: [1] 103% | [2] 106% | [3] 103% | [4] 99.7% | [5] 98.4% | [6] 106% | [7] 102% | [8] 102%

O=c1c2cc(F)ccc2sc2c(NCCO)nc3ccccc3c12
inactive: [1] 93.1% | [2] 114% | [3] 110% | [4] 103% | [5] 39.4% | [6] 105% | [7] 116% | [8] 105%

O=C(O)C(c1ccccc1)N1C(=O)CSC1=S (stereo unspecified)
inactive: [1] 97.7% | [2] 94.2% | [3] 99.5% | [4] 103% | [5] 93.8% | [6] 102% | [7] 112% | [8] 102%

CCOC(=O)c1cn2ncnc(Oc3ccc(NC(=O)NCCN4CCOCC4)c(Cl)c3)c2c1C
inactive: [1] 80.6% | [2] 96.5% | [3] 97.3% | [4] 94.1% | [5] 88.5% | [6] 94.7% | [7] 110% | [8] 103%

COc1cc(/C=C/C(=O)/C=C/c2cc(OC)c3c(c2OC)OCO3)c(OC)c2c1OCO2
active: [6] 2.58%
inactive: [1] 31% | [2] 31.4% | [3] 11.5% | [4] 17.8% | [5] 19.1% | [7] 107% | [8] 37%

COc1ccc(C(=O)n2nc(-c3ccccc3)nc2N)cc1OC
inactive: [1] 56.4% | [2] 94.6% | [3] 109% | [4] 90.3% | [5] 44.3% | [6] 98.2% | [7] 97.9% | [8] 85.8%

COc1cc(/C=C/c2c(C(C)=O)c(C)nc3ccccc23)cc(OC)c1OC
inactive: [1] 39.7% | [2] 48.4% | [4] 29.6% | [5] 19.3% | [6] 23.9% | [7] 54.8% | [8] 29.1%
active: [3] -0.529%

Cc1cc2nc3ccc(N=Nc4ccc(N(C)C)cc4)cc3n(-c3ccccc3)c-2cc1=N
active: [1] -57.2% | [2] -82.2% | [3] -97.5% | [4] -88.9% | [5] -65.1% | [6] -60.2% | [7] -81.8% | [8] -91.2%

Cc1[nH]c(C(=O)Nc2ccc(C(=O)NCCN)cc2OC(C)C)c(Cl)c1Cl
inactive: [2] 103%
active: [1] -1.29% | [3] -17.6% | [4] -89% | [5] 5.44% | [6] -50.1% | [7] -41.7% | [8] 8.19%

COc1cccc(Cc2nn3cc(-c4ccccc4)nc3s2)c1
active: [6] 2.81%
inactive: [1] 91.2% | [2] 91.6% | [3] 79.2% | [4] 30.6% | [5] 27.5% | [7] 104% | [8] 88.8%

COc1ccccc1/C=C1\Oc2cc(OCCN3CCC(Cc4ccccc4)CC3)ccc2C1=O
inactive: [1] 85.8% | [2] 85.4% | [3] 91.1% | [4] 69.1% | [5] 80.1% | [6] 73.9% | [7] 37.9% | [8] 91.7%

c1ccc(OCc2nnc(-c3ccc(Oc4ccccc4)cc3)o2)cc1
inactive: [1] 74.3% | [2] 101% | [3] 101% | [4] 103% | [5] 99.3% | [6] 100% | [7] 114% | [8] 93.7%

CC(=O)CC(c1ccccc1)c1c(C)[nH]c2ccccc12 (stereo unspecified)
inactive: [1] 99.5% | [2] 112% | [3] 100% | [4] 92.1% | [5] 96.2% | [6] 89.6% | [7] 110% | [8] 100%

CCN1C(=O)N(CC)C2Nn3c(s/c(=C4\C(=O)Nc5ccccc54)c3=O)=NC21 (stereo unspecified)
active: [3] -51%
inactive: [1] 45.8% | [2] 65.3% | [4] 27.6% | [5] 29.1% | [6] 31.8% | [7] 88% | [8] 33%

CCOC(=O)c1nc(Nc2ccc(C(C)=O)cc2)sc1C
inactive: [1] 93% | [2] 106% | [3] 100% | [4] 101% | [5] 92.9% | [6] 99.8% | [7] 114% | [8] 101%

CNc1ccc(Nc2cccc(C)c2)c2c1C(=O)c1ccccc1C2=O
inactive: [1] 40.9% | [2] 110% | [3] 135% | [4] 85.4% | [5] 10.2% | [6] 92.4% | [7] 88.5% | [8] 48.4%

Nc1nc2ccccc2c2c(=O)c3cc(F)ccc3sc12
inactive: [1] 84.3% | [2] 106% | [3] 98.6% | [4] 107% | [5] 34.4% | [6] 99.4% | [7] 96.6% | [8] 99%

COc1ccc2c(c1)c(-c1ccc(-c3cn(C)c4ccc(OC)cc34)o1)cn2C
active: [1] -14% | [2] 1.95%
inactive: [3] 89.5% | [4] 38% | [5] 65.4% | [6] 68.6% | [7] 30.1% | [8] 22.7%

Cn1cc(-c2ccc3cc(-c4ccc(CC(=O)Nc5cc(C(C)(C)C)nn5C)cc4)cnc3c2)cn1
active: [1] -0.815% | [2] -8.22% | [3] 5.58% | [8] -33.3%
inactive: [4] 20.1% | [5] 13.4% | [6] 11.5% | [7] 32.9%

CCN1C(=O)N(CC)C2Nn3c(s/c(=C4\C(=O)N(CCC(C)C)c5ccccc54)c3=O)=NC21 (stereo unspecified)
inactive: [1] 36.3% | [2] 99.6% | [3] 12.5% | [4] 61.1% | [5] 15.1% | [6] 12.6% | [7] 99.8% | [8] 67.9%

CCN(CC)CCNc1nc2ccccc2c2c(=O)c3cc(Cl)ccc3sc12
inactive: [1] 60.4% | [2] 94% | [3] 15.6% | [4] 17.2% | [5] 52.3% | [6] 20.5% | [7] 14.2% | [8] 26.5%

COc1ccc(-c2conc2-c2ccccc2)cc1
active: [3] -45.4% | [8] 9.21%
inactive: [1] 52.8% | [2] 29.6% | [4] 19.8% | [5] 16% | [6] 12.3% | [7] 19.5%

Cc1c(C(=O)NCCN2CCOCC2)cn2ncnc(Oc3ccc(NC(=O)Nc4ccc(Cl)c(C(F)(F)F)c4)cc3)c12
inactive: [1] 15% | [2] 45.6% | [3] 18% | [7] 51.1% | [8] 19.6%
active: [4] 0.917% | [5] 7.07% | [6] 8.49%

CNc1nc2c(s1)C(c1cc(F)ccc1F)CC(=O)N2 (stereo unspecified)
inactive: [1] 63.6% | [2] 80.5% | [4] 30.9% | [5] 36.5% | [6] 53.5% | [7] 88.1% | [8] 52.9%
active: [3] -51.6%

Cc1nc(S(=O)(=O)c2ccccc2)c(S(=O)(=O)Cc2ccc([N+](=O)[O-])cc2)o1
inactive: [1] 77% | [2] 87.7% | [3] 101% | [4] 90.9% | [5] 74.2% | [6] 86.6% | [7] 97.7% | [8] 106%

COc1cc(C(=O)c2cc(C)c3[nH]c4ccc(C)cc4c3c2C)cc(OC)c1OC
active: [6] 5.32% | [8] 3.84%
inactive: [1] 39.9% | [2] 14.5% | [3] 17.5% | [4] 31.4% | [5] 11.6% | [7] 15.9%

O=C(CSc1nccc(Nc2ccc(S(=O)(=O)Nc3nccs3)cc2)n1)c1ccc(C(F)(F)F)cc1
inactive: [1] 82.1% | [2] 88.2% | [3] 99% | [4] 102% | [5] 94.2% | [6] 86.7% | [7] 112% | [8] 106%

NCCCNc1nc2ccccc2c2c(=O)c3cc(F)cc(F)c3sc12
active: [3] -91.2% | [4] -75.6%
inactive: [1] 92.7% | [2] 93.4% | [5] 75.5% | [6] 53.2% | [7] 75.3% | [8] 79.1%

COc1ccc(C2NC(=O)C(C#N)c3c2sc2c(F)cccc32)c(OC)c1 (stereo unspecified)
active: [3] -28.7%
inactive: [1] 61.7% | [2] 72.1% | [4] 32.3% | [5] 24.5% | [6] 23.8% | [7] 88.3% | [8] 32%
